Experimental findings from PubChem BioAssay AID1224855 (National Center for Advancing Translational Sciences (NCATS), 2016) are described below.

Results filed as inconclusive are left out. A number with no mark means an inactive call. The source made the active and inactive calls. Calls follow the shape of the dose curve; as a rule, active = well fitted inhibition curve with a large enough effect; inconclusive = small, poorly fitted or top-dose-only effect; inactive = no such curve, though single readings can be large or run the other way.

The experiment in a line: Confirmation assay for measurement of the activity of small molecule inhibitors on Zika virus induced Caspase-3 activity in human iPSC derived neural progenitor cells (hNPCs). The note with it: hNPC ZIKV-induced caspase-3/7, Caspase-Glo luminescence, 6 h; series mostly up to 46.1 µM; activity, negative = inhibition: at the top concentration. The text has this:
National Center for Advancing Translational Sciences [NCATS] Johns Hopkins University School of Medicine Florida State University Assay Overview: Increase in the Caspase-3 activity indicates an activation of apoptosis cell death pathway caused by Zika virus infection in certain types of neuronal cells including human neural progenitor cells (hNPCs), astrocytes, and astrocytoma cell line (SNB-19). This cell-based caspase-3 activity assay measures the increased caspase-3 activity in the human iPSC derived neural progenitor cells (hNPCs) after a 6-hour Zika virus infection with a luminescence readout. A decrease in the luminescence signal in this assay by small molecule treatment indicates an inhibitory effect of that small molecule on the Zika virus induced caspase-3 activity that may correlate with its effect on reduction of Zika virus caused cell death.
Assay Protocol Summary: The medium for hNPCs consists of DMEM/F12, N2 supplement (ThermoFisher, Cat.# 17502048), NEAA (ThermoFisher, Cat. # 11140050), 2 ug/ml heparin, 2 uM cyclopamine, and B27 (ThermoFisher, Cat. # 17504044). A Caspase-Glo 3/7 assay kit (catalog number G8092; Promega, Madison, WI) was used to detect caspase-3 activity induced by Zika virus infection in human cells. The reagent mixture was reconstituted as described in the protocol from the manufacturer. Polystyrene tissue culture treated and PDL coated white plates were obtained from Greiner Bio-One (Monroe, NC). Cells were seeded in 384- or 1536-well assay plates and cultured at 37 C with 5% CO2 for 16 to 20 hours. The typical cell seeding density in the 1536-well plate assay is 350 cells/well in 3 ul medium for hNPCs in tissue culture treated plates. Compounds were added to cells and incubated for one hour before addition of ZIKV solution to cells (2 FFU/cell). After incubation at 37 C with 5% CO2 for 6 hours, the reagent mixture of Caspase-Glo 3/7 assay kit was added to each well, followed by incubation at room temperature for 30 minutes. The luminescence intensity of the assay plates was measured using a ViewLux plate reader (PerkinElmer). Data were normalized by using the cell-containing wells without ZIKV as a negative control (0% induction of caspase 3/7 activity) and wells containing ZIKV infected cells (Caspase-3 activity induced) as a positive control (100% induction of caspase 3 activity). The percentage inhibitions of the increased Caspase-3 activity by small molecule inhibitors were then calculated.
Turning to `COc1ccc(-c2coc3cc(O)ccc3c2=O)cc1`, the Potency was 8.69 µM (active).

Consider `CC1=C(CO)C(=O)O[C@@H]([C@@H](C)[C@H]2CC[C@H]3[C@@H]4C[C@H]5O[C@]56[C@@H](O)C=CC(=O)[C@]6(C)[C@@H]4CC[C@]23C)C1`, for which the “activity, negative = inhibition” value was -16.7%.

In the case of `O=C(Nc1cc2cc[nH]c2cn1)c1ccccc1`, the Potency is 3.46 µM (active).

Turning to `CN(C)c1ccc(/C=C2\C(=O)Nc3ccccc32)cc1`, the Potency was 7.74 µM (active).

Consider `N#C/C(=C\c1ccc(O)c(O)c1)C(=O)Nc1ccccc1`, for which the Potency was 15.5 µM (active).

`CC(C(=O)O)c1ccc(-c2ccccc2)c(F)c1` (stereo not given): the “activity, negative = inhibition” value is -7.07%.

Consider `Cc1oncc1C(=O)Nc1ccc(C(F)(F)F)cc1`, for which the Potency was 1.38 µM (active).

Regarding `Cc1c(NC(=O)c2ccc(C(C)(C)C)cc2)cccc1-c1cn(C)c(=O)c(Nc2ccc(C(=O)N3CCOCC3)cc2)n1`, the “activity, negative = inhibition” value was 26.9%.

Turning to `CC(C(=O)O)c1ccc(C(=O)c2ccccc2)s1` (stereo not given), the Potency was 6.9 µM (active).

For `COc1ccc(C=CC(=O)Nc2ccccc2C(=O)O)cc1OC`, the Potency was 17.3 µM (active).

In the case of `C[C@@H]1CCN(C(=O)CC#N)C[C@H]1N(C)c1ncnc2[nH]ccc12`, the “activity, negative = inhibition” value was -11.3%.

With `N#CC1(c2ccc(NC(=O)c3cccnc3NCc3ccncc3)cc2)CCCC1`, the “activity, negative = inhibition” value was -30.6%.

Take `Cc1ccc(C(=O)c2ccc(CC(=O)O)n2C)cc1`: the “activity, negative = inhibition” value was -28.4%.

On to `CS(=O)(=O)c1ccc(-c2cn3ccccc3n2)cc1`, for which the Potency is 3.88 µM (active).

Regarding `C[C@H](NC(=O)C(=O)Nc1ccccc1C(C)(C)C)C(=O)N[C@@H](CC(=O)O)C(=O)COc1c(F)c(F)cc(F)c1F`, the Potency is 0.245 µM (active).

As to `CC(=Cc1ccccc1)C=C1SC(=S)N(CC(=O)O)C1=O`, the Potency is 15.5 µM (active).

`Nc1ncnc2c1ncn2[C@@H]1O[C@@H](CO)[C@H](O)[C@H]1O`: the “activity, negative = inhibition” value was 2.2% [at 23.8 µM].

`C/C(=N\O)c1ccc(OCC(=O)N2CCCCC2)cc1`: the Potency is 7.74 µM (active).

Consider `Cc1c(N)c(=O)n(-c2ccccc2)n1C`, for which the “activity, negative = inhibition” value is -16.4%.

In the case of `O=C(Nc1ccc(C(=O)O)c(O)c1)c1ccccc1`, the Potency is 4.35 µM (active).

As to `O=C(O)[C@H](CC(=O)N1C[C@@H]2CCCC[C@H]2C1)Cc1ccccc1`, the “activity, negative = inhibition” value is -27.9%.

Take `CC(C)(C)OC(=O)CN(Cc1ccc(Cl)cc1)Cc1ccc([N+](=O)[O-])s1`: the “activity, negative = inhibition” value was 38.9% [at 88.3 µM].

Regarding `Cc1nc(N)sc1-c1ccnc(Nc2ccc(N3CCOCC3)cc2)n1`, the “activity, negative = inhibition” value was -17.9%.

Regarding `O=c1c(-c2ccc(O)cc2)coc2cc(O)ccc12`, the Potency was 13.8 µM (active).

Take `O=C(O)CCC(=O)c1ccc(-c2ccccc2)cc1`: the Potency was 19.5 µM (active).

For the compound `C[C@@H](O[C@H]1OCCN(Cc2n[nH]c(=O)[nH]2)[C@@H]1c1ccc(F)cc1)c1cc(C(F)(F)F)cc(C(F)(F)F)c1`, the “activity, negative = inhibition” value was 31.4%.

On to `O=C(CS)Nc1ccccc1`, for which the “activity, negative = inhibition” value is 28.8%.

`CC(=NNC(=S)N1CCC1)c1ccccn1`: the “activity, negative = inhibition” value was -10.5%.

As for `O[C@@H](COc1cccc2ncccc12)CN1CCN(C2c3ccccc3[C@@H]3[C@H](c4ccccc42)C3(F)F)CC1` (stereo not given in full), the “activity, negative = inhibition” value was 39.1%.

Take `O=C(c1ccccc1)c1ccc2n1CCC2C(=O)O` (stereo not given): the Potency is 13.8 µM (active).

With `O=C(C=CC=Cc1ccc2c(c1)OCO2)N1CCCCC1`, the Potency was 13.8 µM (active).

For `COc1cc2nc(N3CCN(C(=O)C4CCCO4)CC3)nc(N)c2cc1OC` (stereo not given), the Potency is 9.75 µM (active).

As to `Cc1[nH]c(C=C2C(=O)Nc3ccccc32)c(C)c1CCC(=O)O`, the “activity, negative = inhibition” value was 11.2%.

Take `CC(=O)OC(C)OC(=O)C(C)c1ccc(-c2ccccc2)c(F)c1` (stereo not given): the “activity, negative = inhibition” value is -22.6%.

For the compound `O=C(O)c1cccc(-c2noc(-c3ccccc3F)n2)c1`, the Potency was 1.73 µM (active).

Consider `O=C(O)Cc1ccc(-c2ccccc2)cc1`, for which the “activity, negative = inhibition” value is -18.7%.

With `O=C(Oc1ccccc1)c1cccc(C(=O)Oc2ccccc2)c1`, the Potency is 3.98 µM (active).

`O=C1c2ccccc2-[n+]2ccc3c([nH]c4ccccc43)c21`: the Potency is 9.75 µM (active).

As to `CC(C)(C)COc1ccc(-n2cc(C(=O)O)cn2)cc1C#N`, the Potency is 22.4 µM (active).

As for `Nc1ccc(N=Nc2ccccc2)c(N)n1`, the Potency was 15.5 µM (active).
